Several values for one entry are separate records, joined by “and”; a condition that tells them apart may be missing. Equal entries are not always repeated. Activity calls are given as the source filed them. How the calls were made is not given here.
Test: inhibition of 3D7 malaria parasite growth – strain 3D7 (AID 2306);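 further: 0% = DMSO wells and 100% = chloroquine plus artemisinin control wells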
Details: P. falciparum 3D7 erythrocytic growth, LDH absorbance, 72 h; at 2 µM; active compounds read high

Growth inhibition, active:
COc1ccc2nc(C)cc(NN=Cc3ccccc3Cl)c2c1 100%, COc1ccccc1NC(=O)c1cc(C(=O)c2cc(Cl)ccc2O)cn(-c2ccccc2OC)c1=O 92%, CCc1c(C)nc2nc(Cc3cccc(F)c3)nn2c1N1CCN(c2ccccn2)CC1 100%, COc1ccc(NC(=O)NC2CCN(CCCOc3ccnc4cc(Cl)ccc34)C2)cc1OC (stereo not given) 90%, CN1CCCN(Cc2ccc(-c3cccc(NC(=O)c4ccc(F)cc4)c3)cc2)CC1 89%, Cc1cc(NCC2CCN(CC3CCCCC3)C2)nc(Nc2ccc(Br)cc2)n1 (stereo not given) 101%, Cc1cccc2[nH]c(-c3ccc(-c4cccc(NC(=O)NCc5cccc(F)c5)c4)cc3)nc12 94%, CCOC(=O)C(C)(C)Oc1ccc(C(=C2CC(C)(C)CC(C)(C)C2)c2ccc(O)cc2)cc1 92%, CN(C)CCCN(C)C(=O)c1cc2cc(-c3ccccc3)ccc2n1S(=O)(=O)c1ccccc1 98%, CCN(CC)c1cc(C)c2cc(NC(=O)c3cc(=O)c4ccccc4o3)ccc2n1 97%, COc1ccc(Cl)cc1N1CCN(CCCNC(=O)c2ccc(-c3nc4cc5ccccc5cc4[nH]3)c(F)c2)CC1 99%, O=S(=O)(NCCN1CCCC1)c1cccc(-c2ccccc2CNC2Cc3ccccc3C2)c1 99%, CCCC(C)NC(=O)C(N)Cc1cccc(I)c1 (stereo not given) 95%, CCCCCCCCNc1c2ccc(Cl)cc2nc2ccc(OC)cc12 89%, CN1CCC(C(=O)Nc2cccc(-c3ccc(-c4nc5ccc(C(F)(F)F)cc5[nH]4)s3)c2)CC1 101%, Cc1cc(NCCC(=O)NCCc2ccccc2)nc(NCCc2ccc(F)cc2)n1 92%, CCCC(C)Nc1nc(C)cc(N[C@@H](CC(C)C)C(=O)NCCOc2ccccc2)n1 (stereo not given in full) 93%, CN(C)CCNC(=O)N1CCCN(c2ncnc3cc(-c4ccccc4)sc23)CC1 96%, CC(=O)Nc1cccc(C(=O)Nc2cccc(-c3cccc(-c4nc5ccccc5[nH]4)c3)c2)c1 100%, CC(CN(C)C)C(=O)Nc1ccc(-c2cccc(-c3nc4ccccc4[nH]3)c2)cc1 (stereo not given) 99%, O=C(/C=C/c1ccc(Cl)c(Cl)c1)NCCCCCN1CCC(NC(=O)Nc2ccccc2Cl)CC1 102%, CCc1cc2c(N)nc(N)nc2nc1-c1ccccc1 91%, CC(C)CNCc1cccc(-c2cccc(CNCCCN3CCN(C)CC3)c2)c1 88%, Clc1ccc2c(NCCNc3ccnc4cc(Cl)ccc34)ccnc2c1 101%, CC(C)(C)c1ccc(NC(=O)c2cccc(CN3CCCN(Cc4ccc(F)cc4)CC3)c2)cc1 88%, COc1ccc(CNCc2ccc(F)cc2)cc1-c1ccc(OC)c(S(=O)(=O)NCCN2CCCC2)c1 101%, NC1=NC(c2ccccc2)(c2ccccc2)C(=O)N1CC1CCC1 96%, O=C1C(c2ccccc2)=C(Nc2cc(Cl)cc(Cl)c2)c2ccccc21 96%, Cc1cc(C2CCN(CCCCNC(=O)c3ccc(NC(=O)c4ccc(Cl)cc4)cc3)CC2)c(C)cc1OCc1cccnc1 101%, C=C[C@H]1CN(CCCCCCC)CC[C@H]1CCN(C)c1ccnc2ccc(OC)cc12 97%, COc1ccc(CN(C)CCCSc2ccc(NC(=O)c3cccc4c(=O)cc(-c5ccccc5)[nH]c34)cc2)cc1OC 93%, CC(=O)N1N=C(c2ccc(Cl)cc2)Sc2c1nc(C1CCCCC1)n2C(C)=O 103%, OC(CNc1ccnc(Nc2cccc(Cl)c2)n1)c1cccc(C(F)(F)F)c1 (stereo not given) 101%, CCc1cc(I)c2c(c1)C(NCCCNc1cc(=O)c3ccccc3[nH]1)CCN2 (stereo not given) 89%, O=C1C(c2ccccc2)=C(Nc2ccc(Cl)cc2)c2ccccc21 91%, Cc1cc(CNCCCCCCCNCc2cccc([N+](=O)[O-])c2)ccc1O 100%, Cc1[nH]c2cccc(F)c2c(=O)c1Cc1ccc(Cl)cc1 (tested in a mixture with another compound) 94% and 93%, COc1ccc2ncc(F)c(CCN3CCC(CNC(=O)C(=O)c4c[nH]c5ccccc45)CC3)c2n1 103%, O=C(Nc1ccc(Cn2ncc(N3CCCNCC3)c(Cl)c2=O)cc1)Nc1ccc(-c2ccccc2)cc1 93%, CC(=O)N/N=C/[C@H](CCc1ccccc1)NC(=O)[C@H](CC(C)C)NC(=O)c1ccc(OCCN2CCOCC2)cc1 96%

From PubChem BioAssay
